# RGS8-Gao = human RGS8-Galphao interaction regulation; P09471; multiplexed bead flow cytometry, RGS8-Galphao binding; actives lie on both sides; response (percent of control binding), % at 10 µM; 220,000 compounds, 0.34% hits; AID 1423; in the data active = response below about 60% or above about 140%; inactive = in between;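 note: Galphao activated as the GDP aluminium fluoride complex binding bead-coupled RGS8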
# Target sequence (P09471 whole entry, looked up): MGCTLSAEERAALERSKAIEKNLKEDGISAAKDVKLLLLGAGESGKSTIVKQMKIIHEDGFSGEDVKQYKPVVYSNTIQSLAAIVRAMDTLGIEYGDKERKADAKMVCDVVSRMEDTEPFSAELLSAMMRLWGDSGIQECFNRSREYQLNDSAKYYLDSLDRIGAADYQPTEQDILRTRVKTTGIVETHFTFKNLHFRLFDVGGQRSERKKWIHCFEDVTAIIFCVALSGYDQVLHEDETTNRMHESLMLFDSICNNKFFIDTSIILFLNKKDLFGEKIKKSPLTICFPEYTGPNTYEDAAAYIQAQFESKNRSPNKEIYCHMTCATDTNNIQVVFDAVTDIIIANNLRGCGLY
# RGS4-Gao reg = human RGS4-Galphao interaction regulation; 220,000 compounds, 0.33% hits; Multiplexed bead flow cytometry, RGS4-Galphao binding; actives lie on both sides; binding response (% of control), % at 10 µM; in the data active = binding response below about 49% or above about 150%; inactive = in between;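 note: fluorescent Galphao activated with aluminum fluoride binding bead-coupled RGS4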
# GSH fluor = compound fluoresces at 488/530 nm on GSH beads; GSH beads flow cytometry, compound fluorescence 488/530 nm; hits give high values; 190,000 compounds, 0.25% hits; fluorescence (KMESF) at 10 µM; AID 1776; in the data active = fluorescence above about 89;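 note: glutathione beads carrying GST-tagged Bcl family fusion proteins plus one bare bead set; values are compound well signal with DMSO vehicle wells as background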
# RGS7-Gao reg = human RGS7-Galphao interaction regulation | Multiplexed bead flow cytometry, RGS7-Galphao binding; actives lie on both sides | binding response (% of control), % at 10 µM | 220,000 compounds, 0.35% hits | AID 1439; in the data active = binding response below about 49% or above about 150%; inconclusive = no clear call, values can overlap the other calls; inactive = in between;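 note: fluorescent Galphao held in activated GDP-AlF4 state binding bead-coupled RGS7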
# Avidin bead fluor = compound fluoresces at 488/530 nm on avidin beads; AID 1775; fluorescence (KMESF) at 10 µM; 220,000 compounds, 0.38% hits; compound fluorescence 488/530 nm, flow cytometry; hits give high values; in the data active = fluorescence above about 47
# RGS16-Gao = regulators of human RGS16-Galphao interaction. O15492+P09471. bead-based flow cytometry RGS16-Galphao binding, fluorescence; actives lie on both sides. binding response (% of control), % at 10 µM. 220,000 compounds, 0.38% hits;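 note: Galphao activated by GDP with aluminum fluoride before binding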
# Target sequence (O15492 whole entry, looked up): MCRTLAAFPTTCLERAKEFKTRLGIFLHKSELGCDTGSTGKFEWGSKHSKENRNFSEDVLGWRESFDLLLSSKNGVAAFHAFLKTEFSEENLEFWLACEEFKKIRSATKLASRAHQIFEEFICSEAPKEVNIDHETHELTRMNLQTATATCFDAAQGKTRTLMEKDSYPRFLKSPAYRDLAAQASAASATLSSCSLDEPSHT
# Target sequence (P09471 whole entry, looked up): as the sequence (P09471 whole entry, looked up) above
# RGS-Gao = regulators of human RGS4-Galphao interaction | shares compounds with RGS16-Gao | RGS4–Galpha-o binding response, % at 10 µM | AID 1504 | multiplexed bead flow cytometry, RGS–Galpha-o binding | 1,600 compounds, 99% hits;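 note: fluorescently labeled Galpha-o bound to GDP with aluminium fluoride binding biotinylated RGS beads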
# Avidin counter = biotin-avidin bead binding disruption counter-screen; 1,700 tested, under 10 active; shares compounds with RGS16-Gao; streptavidin beads, fluorescein-biotin binding, flow cytometry; inhibition, % at 10 µM; AID 1783;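 active = inhibition above 50%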;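 note: median green fluorescence of gated singlet beads compared with DMSO control wells; 0% = DMSO wells and 100% = complete loss of bead fluorescence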
# RGS8-Gao confirm = RGS8-Galphao interaction regulation, single point confirmation. 1,700 compounds, 3% hits. shares compounds with RGS16-Gao. bead-based flow cytometry RGS8-Galphao binding, fluorescence; actives lie on both sides. AID 1836. binding response (% of control), % at 10 µM; in the data active = binding response below about 72% or above about 130%; inactive = in between;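 note: Galphao activated as GDP AlF4 complex before binding bead RGS8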
# RGS7-Gao single = confirmation of regulators of human RGS7-Galphao interaction; shares compounds with RGS16-Gao; bead-based flow cytometry RGS7-Galphao binding; actives lie on both sides; response (percent of control binding), % at 10 µM; 1,700 compounds, 7.8% hits; in the data active = response below about 75% or above about 130%; inactive = in between;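 note: fluorescent Galphao activated with GDP and aluminum fluoride binding bead-coupled RGS7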
# RGS16-Gao conf = confirmation of regulators of human RGS16-Galphao interaction; shares compounds with RGS16-Gao; bead-based flow cytometry, RGS16-Galphao binding; actives lie on both sides; response (% of control binding), % at 10 µM; 1,700 compounds, 4% hits; AID 1838; in the data active = response below about 74% or above about 130%; inactive = in between;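 note: Galphao activated as the GDP aluminium fluoride complex binding bead-coupled RGS16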
# RGS4-Gao confirm = confirmation of regulators of human RGS4-Galphao interaction; shares compounds with RGS16-Gao; RGS4-Galphao binding, multiplexed bead flow cytometry; actives lie on both sides; binding response (% of control), % at 10 µM; 1,700 compounds, 4% hits; AID 1840; in the data active = binding response below about 74% or above about 130%; inactive = in between
# RGS19-Gao single = RGS19-Galphao interaction regulation, single point confirmation. shares compounds with RGS16-Gao. 1,700 compounds, 5% hits. bead-based flow cytometry RGS19-Galphao binding; actives lie on both sides. AID 1841. response (percent of control binding), % at 10 µM; in the data active = response below about 50% or above about 160%; inactive = in between;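 note: 100% = no compound control and 0% = blank background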
# * = called active by the depositor; ? = inconclusive; . = no result shown; [ ] = another dose, or the depositor's remark. Sampled rows, rich in hits. Any-hit rate of the full collection: about 1.2%. Unless noted, the rule behind the calls is not given here.
SMILES,RGS8-Gao,RGS4-Gao reg,GSH fluor,RGS7-Gao reg,Avidin bead fluor,RGS16-Gao,RGS-Gao,Avidin counter,RGS8-Gao confirm,RGS7-Gao single,RGS16-Gao conf,RGS4-Gao confirm,RGS19-Gao single
CCCN1CNC(=S)N(c2ccccc2OC)C1,98,100,16,104,9,47,.,.,.,.,.,.,.
N=C1C2=C3Sc4ccccc4N3CCCC2=NN1c1cccc(S(=O)(=O)O)c1,8.6*,-11*,.,?,-2,-6.4*,.,-1,100,97,100,99,85
CCOC(=O)/C=C1\SCC(=O)N1CC(=O)Nc1ccc(C(C)C)cc1,142*[activator],114,19,110,5,301,114*,-1,99,100,97,99,100
Cc1cc(N)nc(C)c1C#N,100,100,20,98,10,100,.,.,.,.,.,.,.
CCOC(=O)CNNC(=O)Nc1ccc(Cl)c(Cl)c1,153*[activator],123,13,112,6,326*[activator],123*,1,100,105,98,102,93
CCc1nnc(SCc2ccc(OC)c(Br)c2)n1N,44*,40*,24,35*,15,33,.,-2,105,101,110,101,104
NS(=O)(=O)c1ccc(NC(=S)NCc2ccc(Cl)cc2)cc1,87,101,21,127,3,71,.,.,.,.,.,.,.
COCc1cc(C)nc(SCC(=O)Nc2ccc(C)c(C)c2)c1C#N,102,100,57,99,2,-63*,100*,.,.,.,.,.,.
CCOC(=O)c1c(-c2cccc3ccccc23)csc1NC(=O)C1C2CCC(O2)C1C(=O)O (stereo not drawn),99,98,18,97,15,99,.,.,.,.,.,.,.
CC(NC(=O)c1ccc(F)cc1)C(=O)NC1=NCCS1 (stereo not drawn),99,99,12,97,10,104,.,.,.,.,.,.,.
Cc1ccc(CC(=O)O/N=C(\N)Cc2ccc([N+](=O)[O-])cc2)cc1,78,92,7,88,9,17*,92*,.,.,.,.,.,.
Cc1ccc(Cn2nnc3c(=O)[nH]c(C4CCCN(S(=O)(=O)c5ccccc5)C4)nc32)cc1 (stereo not drawn),73,73,19,80,9,-107*,73*,0,105,99,107,105,109
CCOc1ccc(NS(=O)(=O)c2cc(NC(=O)c3cccc(C)c3)ccc2Cl)cc1,100,99,14,98,22,102,.,.,.,.,.,.,.
O=C(CCC1CCCN(C(=O)CCN2CCCCC2=O)C1)NCc1ccccc1F (stereo not drawn),100,97,13,95,12,101,.,.,.,.,.,.,.
CCCN1C(=O)C2(SC(NC(C)=O)=NN2C(C)=O)c2cc(C)cc(C)c21 (stereo not drawn),79,98,.,?,3,96,.,4,110,98,113,100,99
COc1ccc2c(c1)Cc1sc(NC(=O)c3ccco3)nc1-2,58*,53,20,46*,3,42,53*,0,100,101,101,101,95
COCCNC(=O)C(=O)N/N=C(\C)CC(=O)Nc1cccnc1,102,104,8,104,10,105,.,.,.,.,.,.,.
CC(=O)C1=C(S(=O)(=O)c2ccc(C)cc2)CS(=O)(=O)C1,89,99,18,93,2,69,.,.,.,.,.,.,.
Cc1ccc(-c2ccc(S(=O)(=O)NCC3CCCO3)cc2)cc1 (stereo not drawn),102,102,11,101,12,101,.,.,.,.,.,.,.
COCCCNC(=O)c1c(NC(=O)C2COc3ccccc3O2)sc2c1CCCC2 (stereo not drawn),84,93,33,100,1,10,.,.,.,.,.,.,.
O=C(NCc1ccccn1)c1ccc(CNS(=O)(=O)c2cccc(Cl)c2)cc1,104,103,9,103,11,116,.,.,.,.,.,.,.
Cc1c(Br)c(=O)oc2c(Br)c(O)c(O)cc12,42*,52,6,53,1,16*,52*,-1,93,93,92,91,87
CCN(CCCNC(=O)CN(C)S(=O)(=O)c1cccc2nsnc12)c1cccc(C)c1,.,.,39,.,.,.,.,4,104,103,101,101,106
CCCN1C(=O)c2cccc3c(N4CCCCC4)ccc(c23)C1=O,75,92,4,90,12,18*,92*,1,100,103,100,103,99
CC(C)CCN1CCN(Cc2nc3c(s2)CCCC3)CC1CCO (stereo not drawn),38*,40*,13,27*,2,30,.,-1,115,110,117,103,105
COC(=O)C(NC(C)=O)(Nc1nc2ccc(S(C)(=O)=O)cc2s1)C(F)(F)F (stereo not drawn),92,97,57,94,3,-18*,97*,.,.,.,.,.,.
CCOC(=O)c1ccc(NC(=O)c2ccc(CN3CCOCC3)cc2)cc1,104,107,10,104,23,104,.,.,.,.,.,.,.
Cc1ccc(C(C)NC(=O)C2CCCO2)cc1C (stereo not drawn),.,.,19,.,.,.,.,0,98,103,100,100,87
O=C(Nc1ccc(Cl)c(Cl)c1)Nc1ccccc1O,39*,13*,.,?,0,16*,.,-1,94,70*,87,85,66
